From PubChem BioAssay (NCI)
Compounds without any hit were thinned out: in the full panel of roughly 83,000, 20% have a hit.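 Note: values are percent growth. 100 is the growth of untreated cells, values between 100 and 0 indicate rising inhibition; between -100 and 0 indicates cell death.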 Calls of active or inactive are those of the source. How the source made its calls: active means growth percent below 10; inactive means the rest.

Tests used:
Assay in all cases: NCI-60 one-dose screen, 48 h (100 = growth as untreated, 0 = no growth, -100 = all killed)
Conditions in all cases: 10 µM unless noted
NCI-H23 lung = system: NCI-H23 lung
NCI-H226 lung = system: NCI-H226 lung
NCI-H322M lung = system: NCI-H322M lung
HOP-62 NSCLC = system: HOP-62 NSCLC
NCI-H460 lung = system: NCI-H460 lung
HOP-92 NSCLC = system: HOP-92 NSCLC
NCI-H522 lung = system: NCI-H522 lung
A549/ATCC NSCLC = system: A549/ATCC NSCLC
786-0 renal = system: 786-0 renal
COLO 205 colon = system: COLO 205 colon
DU-145 prostate = system: DU-145 prostate
K-562 leukemia = system: K-562 leukemia
MALME-3M melanoma = system: MALME-3M melanoma
MDA-MB-231 breast = system: MDA-MB-231 breast
RXF 393 renal = system: RXF 393 renal
SF-268 CNS = system: SF-268 CNS
SF-295 CNS = system: SF-295 CNS
SF-539 CNS = system: SF-539 CNS
UACC-257 melanoma = system: UACC-257 melanoma
M14 melanoma = system: M14 melanoma

Measured: growth

C=C(C)[C@@H]1CC[C@]2(C(=O)O)CC[C@]3(C)[C@H](CC[C@@H]4[C@@]5(C)CCC(NC(=O)c6cccc(OC(C)=O)c6OC(C)=O)C(C)(C)[C@@H]5CC[C@]43C)[C@@H]12 (stereo not given in full)
inactive: DU-145 prostate 21.3% | K-562 leukemia 10.7% | MDA-MB-231 breast 11.9% | SF-268 CNS 14.9%
active: NCI-H23 lung 1.89% | NCI-H226 lung -17.4% | NCI-H322M lung 8.78% | HOP-62 NSCLC -14.6% | NCI-H460 lung -39.4% | HOP-92 NSCLC -11% | NCI-H522 lung -11.4% | A549/ATCC NSCLC -6.31% | 786-0 renal -3.81% | COLO 205 colon -11.3% | MALME-3M melanoma -4.37% | RXF 393 renal -34.3% | SF-295 CNS -29.6% | SF-539 CNS -26.4% | UACC-257 melanoma 3.36% | M14 melanoma -16.2%

C#CCOc1cccc(Nc2ncnc3cc(NC(=O)C=C)ccc23)c1
active: NCI-H522 lung -17.5% | 786-0 renal 7.49% | DU-145 prostate 5.4% | K-562 leukemia 5.87% | RXF 393 renal -17% | SF-539 CNS 0.0579%
inactive: NCI-H23 lung 30.3% | NCI-H226 lung 62.3% | NCI-H322M lung 50.3% | HOP-62 NSCLC 40.4% | NCI-H460 lung 16.1% | HOP-92 NSCLC 12.3% | A549/ATCC NSCLC 29.7% | COLO 205 colon 17.3% | MALME-3M melanoma 33.9% | MDA-MB-231 breast 20.5% | SF-268 CNS 27.6% | SF-295 CNS 45% | UACC-257 melanoma 25.3% | M14 melanoma 13%

CN(C)CC1CCC(CN(C)C)C1=O (stereo not given)
inactive: NCI-H23 lung 114% | NCI-H226 lung 101% | NCI-H322M lung 110% | HOP-62 NSCLC 106% | NCI-H460 lung 111% | HOP-92 NSCLC 100% | NCI-H522 lung 95.3% | A549/ATCC NSCLC 110% | 786-0 renal 102% | COLO 205 colon 103% | DU-145 prostate 115% | MALME-3M melanoma 115% | MDA-MB-231 breast 117% | RXF 393 renal 123% | SF-268 CNS 108% | SF-295 CNS 133% | SF-539 CNS 109% | UACC-257 melanoma 109% | M14 melanoma 108%
active: K-562 leukemia 4.34%

Nc1nc2ccccc2c2c1S(=O)(=O)c1ccc(Cl)cc1C2=O
active: HOP-92 NSCLC -25.4% | NCI-H522 lung -73.5% | COLO 205 colon -18% | MALME-3M melanoma -21%
inactive: NCI-H23 lung 37.9% | NCI-H226 lung 63.1% | NCI-H322M lung 63% | HOP-62 NSCLC 30.2% | NCI-H460 lung 23.5% | A549/ATCC NSCLC 46.8% | 786-0 renal 16.2% | DU-145 prostate 26.3% | K-562 leukemia 11.5% | MDA-MB-231 breast 17.5% | RXF 393 renal 10.2% | SF-268 CNS 24.4% | SF-295 CNS 31.8% | SF-539 CNS 11.2% | UACC-257 melanoma 24.7% | M14 melanoma 17.8%

COc1cc2c(c(OC)c1OC)CCC(c1cccc(C(=O)Nc3cccc(Cl)c3)c1)O2 (stereo not given)
active: HOP-92 NSCLC 8.45%
inactive: NCI-H23 lung 85.8% | NCI-H226 lung 65.6% | NCI-H322M lung 51.7% | HOP-62 NSCLC 79.6% | NCI-H460 lung 85% | NCI-H522 lung 51.7% | A549/ATCC NSCLC 61.6% | 786-0 renal 79.8% | COLO 205 colon 76.7% | DU-145 prostate 81% | K-562 leukemia 38.2% | MALME-3M melanoma 75.2% | MDA-MB-231 breast 25.7% | RXF 393 renal 66.9% | SF-268 CNS 72.1% | SF-295 CNS 65% | SF-539 CNS 77.6% | UACC-257 melanoma 74.5% | M14 melanoma 62.1%

CCOCCNC1=C(Cl)C(=O)c2ccccc2C1=O
inactive: NCI-H23 lung 80.7% | NCI-H226 lung 121% | NCI-H322M lung 108% | HOP-62 NSCLC 110% | NCI-H460 lung 94.9% | HOP-92 NSCLC 127% | NCI-H522 lung 82.9% | A549/ATCC NSCLC 101% | 786-0 renal 105% | COLO 205 colon 130% | DU-145 prostate 76.3% | K-562 leukemia 91.8% | MALME-3M melanoma 106% | MDA-MB-231 breast 116% | RXF 393 renal 123% | SF-268 CNS 101% | SF-295 CNS 95.1% | SF-539 CNS 121% | UACC-257 melanoma 98.2% | M14 melanoma 110%

O=C(N(c1ccccc1)c1ccccc1)n1cc(I)c2nc(Cl)nc(Cl)c21
inactive: NCI-H23 lung 72.6% | NCI-H226 lung 71.8% | NCI-H322M lung 92.6% | HOP-62 NSCLC 43.9% | NCI-H460 lung 43.8% | HOP-92 NSCLC 71.8% | A549/ATCC NSCLC 60.2% | 786-0 renal 57.7% | COLO 205 colon 79.4% | DU-145 prostate 43.3% | K-562 leukemia 20.8% | MALME-3M melanoma 73.4% | MDA-MB-231 breast 67.6% | RXF 393 renal 40.1% | SF-268 CNS 34.3% | SF-295 CNS 48.2% | SF-539 CNS 56.8% | UACC-257 melanoma 53.7% | M14 melanoma 57.4%
active: NCI-H522 lung 3.35%

CC(C)=CCC[C@](C)(O)[C@H]1CC[C@]2(C)[C@@H]1CC[C@@H]1[C@@]3(C)C/C(=C/c4ccco4)C(=O)C(C)(C)[C@@H]3CC[C@]12C
inactive: NCI-H23 lung 101% | NCI-H226 lung 103% | NCI-H322M lung 103% | HOP-62 NSCLC 102% | NCI-H460 lung 106% | HOP-92 NSCLC 98.2% | NCI-H522 lung 102% | A549/ATCC NSCLC 107% | 786-0 renal 99.6% | COLO 205 colon 110% | DU-145 prostate 113% | K-562 leukemia 99.2% | MALME-3M melanoma 107% | MDA-MB-231 breast 101% | RXF 393 renal 111% | SF-268 CNS 101% | SF-295 CNS 100% | SF-539 CNS 102% | UACC-257 melanoma 109% | M14 melanoma 104%
